Results on 14 compounds are retold here after PubChem BioAssay.

Experiment [1] is described as follows: inhibitors of TNFa-induced NFkB p65 translocation, primary screen, imaging, HUVEC, MLSMR starter and 10KST1 sets (AID 438).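 Also: compound added about 3h40 before a 20 min TNFalpha stimulation.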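 As to inhibition: signal is the nuclear over cytoplasmic p65 intensity ratio per well.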 Particulars: HUVEC TNFa-induced p65 nuclear translocation; cell count: measured here: nuclei count (cytotoxicity indicator), at 2.08 µM; inhibition: at 2 µM, stronger effect = higher value, 0% TNFa-plus-vehicle, 100% no-TNFa wells.
Experiment [2] in a line: inhibitors of mutant huntingtin aggregation, primary screen, imaging, exon1htt(103Q)mCFP cells, high-content imaging (AID 483;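 active = visual image review flags a hit and inhibition of aggregation exceeds 20%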;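 also: compound exposure lasted 3 days before fixation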;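 as to nuclei count: percent of the per-plate median nuclei count of sample wells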). The settings on record: exon1htt(103Q)mCFP cell line, aggregate imaging, at 2 µM; inhibition of aggregation: stronger effect = higher value; nuclei count: measured here: cell count, toxicity.
Experiment [3] is described as follows: inhibitors of E-selectin induction by TNFa, primary screen, imaging, HUVEC, immunofluorescence, MLSMR starter and 10KST1 sets (AID 487;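 active = visually confirmed hit in the image check and inhibition above 20%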;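 as to inhibition: signal is fraction of cell area covered by stained E-selectin grains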;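 as to nuclei count: 100% = median nuclei count of all wells on the same plate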). Particulars: HUVEC TNFalpha-induced E-selectin immunofluorescence imaging, at 2 µM; inhibition: stronger effect = higher value; nuclei count: measured here: cell number, toxicity.
Experiment [4] has as its target Voltage-gated potassium channel subunit beta-2 (Rattus norvegicus) (UniProt P62483). As to the kind of experiment: KvBeta enzyme negative modulators, primary screen, biochemical, NADPH fluorescence (AID 622;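 active = fluorescence slope higher than the sample average by over 3 SD, cut at about -0.22 in these data, passing the limit was not always enough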;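 also: slope of raw intensity against log time taken from 70 to 1610 s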). Particulars: recombinant KvBeta, 4-cyanobenzaldehyde reduction, at 10 µM, stronger effect = higher value.
The target is the same in experiment [5]. As to the kind of experiment: KvBeta positive modulators, primary screen, biochemical, NADPH fluorescence (AID 623;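 active = NADPH fluorescence slope more negative than the mean of all samples by about 3 SD, 99.7% confidence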;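 also: fluorescence intensity change per second fitted from 20 to 320 s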). The settings on record: Recombinant KvBeta, NADPH fluorescence decrease slope, 10 min; at 10 µM; stronger effect = lower value.
The target of experiment [6] is Alpha-2C adrenergic receptor (Homo sapiens) (UniProt P18825). As to the kind of experiment: modulators of alpha2C/GIRK thallium flux, primary screen, cell-based, HEK293 alpha2C/GIRK1/2 (AID 624;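 active = fluorescence slope after compound addition differing from the mean of all screened samples at 99.7% confidence, in either direction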;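 also: slope of fluorescence ratio to pre-addition baseline per second over 15 to 24 s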). The settings on record: thallium flux BTC fluorescence, at 10 µM, actives lie on both sides.
The nature of experiment [7]: inhibitors of Sendai virus-induced IRF3 signaling, primary screen, TLR/RLR signaling modifier project, cell-based, Sendai virus stimulus, luciferase, 10K MLSCN set (AID 602276;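 active = inhibition at or above 50% at 10 µM; inactive = inhibition below 50%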;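 also: firefly luciferase from ISG56 promoter only with Renilla not read in this screen; 0% = Sendai virus plus DMSO and 100% = medium plus DMSO without virus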). The settings on record: HEK293 RL24 IRF3 luciferase reporter, at 10 µM, stronger effect = higher value. In general terms: A reporter such as luciferase makes a cellular process visible.
Experiment [8] in a line: inhibitors of poly I:C-induced TLR3 signaling, primary screen, cell-based, poly I:C stimulus, luciferase, 10K MLSCN set (AID 602277;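 active = inhibition of the reporter signal at or above 50%; inactive = inhibition below 50%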). The settings on record: HEK293-TLR3 RL24 IRF3 luciferase reporter, at 10 µM, stronger effect = higher value.

The source made the active and inactive calls.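 The calls were made as follows, unless noted: active = inhibition above 20% together with a positive visual image hit; inconclusive = visual image hit but inhibition not above 20%; inactive = no visual image hit.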

Chain of Alpha-2C adrenergic receptor (Homo sapiens) (P18825 whole entry, looked up): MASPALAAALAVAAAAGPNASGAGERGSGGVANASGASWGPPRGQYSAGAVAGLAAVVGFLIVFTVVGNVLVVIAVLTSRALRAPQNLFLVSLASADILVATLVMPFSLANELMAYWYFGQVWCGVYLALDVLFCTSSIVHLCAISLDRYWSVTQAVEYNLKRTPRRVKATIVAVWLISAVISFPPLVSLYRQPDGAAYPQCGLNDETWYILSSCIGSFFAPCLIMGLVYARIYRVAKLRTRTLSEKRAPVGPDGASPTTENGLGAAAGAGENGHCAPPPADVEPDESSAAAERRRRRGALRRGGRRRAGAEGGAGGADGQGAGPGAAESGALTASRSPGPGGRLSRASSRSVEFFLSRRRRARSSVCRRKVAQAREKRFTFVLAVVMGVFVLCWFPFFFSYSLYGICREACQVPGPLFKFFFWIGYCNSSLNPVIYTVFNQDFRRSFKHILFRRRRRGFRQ
Chain of Voltage-gated potassium channel subunit beta-2 (Rattus norvegicus) (P62483 whole entry, looked up): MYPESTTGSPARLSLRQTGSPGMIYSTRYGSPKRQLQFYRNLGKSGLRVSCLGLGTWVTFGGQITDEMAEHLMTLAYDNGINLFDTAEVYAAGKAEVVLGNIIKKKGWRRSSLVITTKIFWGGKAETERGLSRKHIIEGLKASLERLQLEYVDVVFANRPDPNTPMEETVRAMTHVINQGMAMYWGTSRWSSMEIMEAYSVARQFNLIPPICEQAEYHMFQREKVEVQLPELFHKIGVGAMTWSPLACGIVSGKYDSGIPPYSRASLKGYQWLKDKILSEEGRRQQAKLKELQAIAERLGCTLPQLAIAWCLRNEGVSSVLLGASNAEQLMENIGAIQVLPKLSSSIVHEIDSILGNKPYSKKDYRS

On to `CC(CCc1ccccc1)NC(=O)c1ccc(Br)o1` (centres undefined), for which the cell count in experiment [1] was determined as 570. The inhibition in experiment [1] is -7.8% (inactive); in experiment [3], -78.2% (inactive); in experiment [7], 7.34% (inactive); in experiment [8], 9.03% (inactive). The inhibition of aggregation in experiment [2] is 2.5% (inactive). Besides, the nuclei count in experiment [2] turned out to be 83.4%; in experiment [3] it was 95.1%. The fluorescence slope in experiment [4] is -0.449 (inactive). Also, in experiment [5], the NADPH fluorescence slope is -3.4e-05 (inactive). Further, the slope in experiment [6] is 0.00563 (inactive).
`COc1ccc(C2CC(c3ccc(C)cc3)Nc3ncnn32)cc1` (centres undefined): in experiment [1], the cell count worked out at 615. The inhibition was -0.2% (inactive) in experiment [1], 30.7% (inactive) in experiment [3], 7.28% (inactive) in experiment [7] and 16.4% (inactive) in experiment [8]. In addition, the inhibition of aggregation in experiment [2] was -9.1% (inactive). Besides, the nuclei count stood at 107% in experiment [2] and 98.3% in experiment [3]. Also, in experiment [4], the fluorescence slope is -0.524 (inactive). In addition, in experiment [5], the NADPH fluorescence slope is -2.3e-05 (inactive). In addition, the slope in experiment [6] is 0.00685 (inactive).
In the case of `Cc1cnc(C(=O)Nc2ccc(N3CCN(C(=O)OC(C)(C)C)CC3)cc2)cn1`, in experiment [1], the cell count turned out to be 316. Besides, the inhibition was 8.7% (inactive) in experiment [1], -1.6% (inactive) in experiment [3], -2.13% (inactive) in experiment [7] and 6.1% (inactive) in experiment [8]. Further, the inhibition of aggregation in experiment [2] is -7.1% (inactive). In addition, the nuclei count was 4.4% in experiment [2] and 93.1% in experiment [3]. For the same compound, in experiment [4], the fluorescence slope is -0.636 (inactive). Also, in experiment [5], the NADPH fluorescence slope was -3.5e-05 (inactive). In experiment [6], the slope is 0.00617 (inactive).
Regarding `COCCOC(=O)c1cc(C(=O)c2cc(F)ccc2O)coc1=N`, the cell count in experiment [1] was 473. For the same compound, the inhibition in experiment [1] was -11.2% (inactive); in experiment [3] it was -92.3% (inactive); in experiment [7] it was 6.76% (inactive); in experiment [8], 11% (inactive). In addition, the inhibition of aggregation in experiment [2] was 8.5% (inactive). In addition, the nuclei count in experiment [2] turned out to be 107%; in experiment [3] it was 115%. Also, in experiment [4], the fluorescence slope is -0.597 (inactive). Also, the NADPH fluorescence slope in experiment [5] is -1.1e-05 (inactive). Moreover, the slope in experiment [6] was 0.00549 (inactive).
`CCOc1ccc(S(=O)(=O)n2c(C)nc3ccccc32)cc1`: the cell count in experiment [1] turned out to be 781. In addition, the inhibition was -5.8% (inactive) in experiment [1], -99.9% (inactive) in experiment [3], 49.1% (inactive) in experiment [7] and 5.17% (inactive) in experiment [8]. Further, the inhibition of aggregation in experiment [2] is -0.6% (inactive). Also, the nuclei count in experiment [2] worked out at 101%; in experiment [3], 115%. Further, the fluorescence slope in experiment [4] is -0.627 (inactive). Moreover, the NADPH fluorescence slope in experiment [5] was 9.2e-06 (inactive). The slope in experiment [6] is 0.00517 (inactive).
Regarding `Cc1ccc(N(C(=O)c2ccncc2)C2C=CS(=O)(=O)C2)cc1` (centres undefined), the cell count in experiment [1] turned out to be 816. Moreover, the inhibition is -4% (inactive) in experiment [1], -56.8% (inactive) in experiment [3], -4.78% (inactive) in experiment [7] and 24.5% (inactive) in experiment [8]. The inhibition of aggregation in experiment [2] is -5.8% (inactive). In addition, the nuclei count in experiment [2] was 114%; in experiment [3] it was 117%. Besides, the fluorescence slope in experiment [4] was -0.612 (inactive). In addition, the NADPH fluorescence slope in experiment [5] is -2.8e-05 (inactive). Besides, the slope in experiment [6] is 0.00723 (inactive).
Regarding `COc1ccc(C2(C(=O)Nc3cc(C)on3)CCOCC2)cc1`, the cell count in experiment [1] came out at 312. Further, the inhibition in experiment [1] was 0.4% (inactive); in experiment [3], -51.8% (inactive); in experiment [7] it was 13.8% (inactive); in experiment [8], 5.89% (inactive). Further, in experiment [2], the inhibition of aggregation was 10.1% (inactive). The results for the nuclei count in experiment [2] and in experiment [3] were 108% and 134%, respectively. The fluorescence slope in experiment [4] was -0.388 (inactive). In addition, the NADPH fluorescence slope in experiment [5] is -4.8e-05 (inactive). For the same compound, the slope in experiment [6] is 0.00489 (inactive).
For the compound `Cc1c[nH]c2cccc(OCC(O)CNC(C)(C)C)c12` (centres undefined), in experiment [1], the cell count is 324. The inhibition was -1.6% (inactive) in experiment [1], -4.9% (inactive) in experiment [3], 12.1% (inactive) in experiment [7] and 27.1% (inactive) in experiment [8]. Moreover, the inhibition of aggregation in experiment [2] was 15.3% (inactive). The nuclei count in experiment [2] was 95.2%; in experiment [3], 123%. Further, the fluorescence slope in experiment [4] was -0.454 (inactive). Further, in experiment [5], the NADPH fluorescence slope was 1.3e-05 (inactive). For the same compound, the slope in experiment [6] is 0.00547 (inactive).
For `CCc1nnc(NC(=O)c2ccc(S(=O)(=O)NCC(C)C)cc2)s1`, the cell count in experiment [1] was found to be 494. For the same compound, the inhibition in experiment [1] is -4.1% (inactive); in experiment [3], -73.7% (inactive); in experiment [7], -15.9% (inactive); in experiment [8], -61.5% (inactive). In addition, the inhibition of aggregation in experiment [2] is -18.5% (inactive). The nuclei count turned out to be 100% in experiment [2] and 210% in experiment [3]. Besides, the fluorescence slope in experiment [4] is -0.491 (inactive). In addition, in experiment [5], the NADPH fluorescence slope was -3.9e-05 (inactive). The slope in experiment [6] was 0.00682 (inactive).
`O=C(Cn1cnc2ccccc2c1=O)NCCC(=O)N1CCN(Cc2ccccc2)CC1`: the cell count in experiment [1] turned out to be 451. Also, the inhibition was -3.8% (inactive) in experiment [1], -0.7% (inactive) in experiment [3], 12.1% (inactive) in experiment [7] and 24.7% (inactive) in experiment [8]. Further, the inhibition of aggregation in experiment [2] was 31.1% (inactive). Moreover, the figures for the nuclei count in experiment [2] and in experiment [3] were 80.5% and 112%, respectively. For the same compound, in experiment [4], the fluorescence slope was -0.416 (inactive). In experiment [5], the NADPH fluorescence slope is -9.6e-05 (inactive). For the same compound, in experiment [6], the slope was 0.00528 (inactive).
Take `COc1ccc(CNC(=O)C(c2ccco2)N(Cc2cccs2)C(=O)Cc2cccs2)cc1` (centres undefined): in experiment [1], the cell count turned out to be 658. The inhibition in experiment [1] is 9.5% (inactive); in experiment [3], -44.5% (inactive); in experiment [7], 13.1% (inactive); in experiment [8], 28.3% (inactive). In addition, the inhibition of aggregation in experiment [2] is -14.3% (inactive). Further, the nuclei count stood at 107% in experiment [2] and 105% in experiment [3]. The fluorescence slope in experiment [4] is -0.6 (inactive). The NADPH fluorescence slope in experiment [5] is -8.4e-06 (inactive). The slope in experiment [6] is 0.00565 (inactive).
With `O=C(NCc1nc2ccccc2[nH]1)c1ccco1`, the cell count in experiment [1] is 440. Further, the inhibition in experiment [1] was 0.8% (inactive); in experiment [3], -228% (inactive); in experiment [7], -2.68% (inactive); in experiment [8] it was -21.9% (inactive). Also, the inhibition of aggregation in experiment [2] was 1.3% (inactive). Further, the nuclei count worked out at 113% in experiment [2] and 140% in experiment [3]. The fluorescence slope in experiment [4] was -0.38 (inactive). Moreover, the NADPH fluorescence slope in experiment [5] was -5.6e-05 (inactive). In experiment [6], the slope is 0.00592 (inactive).
On to `CC1CCCC(N2CCN(C(=O)c3ccc(F)cc3)CC2)C1` (centres undefined), for which the cell count in experiment [1] was found to be 625. Besides, the inhibition in experiment [1] is -1.3% (inactive); in experiment [3], -53.4% (inactive); in experiment [7], 2.84% (inactive); in experiment [8], 43.9% (inactive). In experiment [2], the inhibition of aggregation was -15.5% (inactive). In addition, the nuclei count in experiment [2] amounted to 106%; in experiment [3], 114%. Moreover, the fluorescence slope in experiment [4] is -0.581 (inactive). In experiment [5], the NADPH fluorescence slope is -4.9e-05 (inactive). Also, in experiment [6], the slope is 0.00721 (inactive).
Turning to `CC(C)Sc1nc2c(c(=O)n1-c1ccc(F)cc1)SCC2`, the cell count in experiment [1] is 384. Also, the inhibition in experiment [1] is -5.2% (inactive); in experiment [3] it was -22% (inactive); in experiment [7], -15.9% (inactive); in experiment [8], -9.58% (inactive). For the same compound, the inhibition of aggregation in experiment [2] was -10.1% (inactive). The figures for the nuclei count in experiment [2] and in experiment [3] were 106% and 108%, respectively. For the same compound, the fluorescence slope in experiment [4] is -0.519 (inactive). Also, the NADPH fluorescence slope in experiment [5] was -8.5e-05 (inactive). For the same compound, the slope in experiment [6] is 0.00437 (inactive).

A word on the inhibition: it is the change of the read-out against control, counted positive when it falls.
